Laboratory results taken from PubChem BioAssay.
For part of these data: Entries with a potency or affinity are not part of this list. Inconclusive results are not listed. Calls of active or inactive are those of the source.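 The calls were made as follows, unless noted: active = falling signal with fitted half-maximal potency no higher than twice the top valid tested dose; inconclusive = poor fit quality, or flat fit spanning -70% to -30%; inactive = potency over limit, rising signal, or flat fit inside 30%.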

Legend:
[1] = small molecules captured by biotinylated probe aFSTL3 – biochemical, small-molecule microarray, fluorescence 635/667, stem cell growth factor project, primary screen (AID 1064); conditions: higher = more signal;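 also: measures binding of the biotinylated anti-FSTL3 antibody to printed compounds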
[2] = binders from COS7 lysate, DM2A8 probe, primary screen, torsin A project, cell lysate, small-molecule microarray, fluorescence 635/667 (AID 1065); conditions: higher = more signal, COS7 lysate expressing mutant human TOR1A
[3] = small molecules captured by biotinylated probe aFGF2 – biochemical, small-molecule microarray, fluorescence 635/667, stem cell growth factor project, primary screen (AID 1067); conditions: higher = more signal;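 also: measures binding of biotinylated aFGF2 protein to printed compounds on slides; z-score merges feature fluorescence and signal-to-noise across triplicate slides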
[4] = small molecules captured by biotinylated probe aFGF10 – biochemical, small-molecule microarray, fluorescence 635/667, stem cell growth factor project, primary screen (AID 1071); conditions: higher = more signal;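 also: score merges 667 nm spot intensity and signal to noise from triplicate slides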
[5] = target: Neurogenic locus notch homolog protein 2 (Homo sapiens) (UniProt Q04721); test: small molecules binding Notch2 protein – biochemical, small-molecule microarray, 635 nm fluorescence, stem cell growth factors, primary screen (AID 1073); conditions: higher = more signal
[6] = target: Pro-neuregulin-1, membrane-bound isoform (Homo sapiens) (UniProt Q02297); test: small molecules binding neuregulin-1 protein – biochemical, small-molecule microarray, fluorescence 635/667, psychiatric disease protein project, primary screen (AID 1075); conditions: NRG1 binding, 635 nm fluorescence, higher = more signal;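 also: score combines 667 nm spot fluorescence with signal to noise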
[7] = test system: Neuregulin-1 EGF-like domain; test: small molecules binding NRG1 EGF domain – biochemical, small-molecule microarray, 635 nm fluorescence, primary screen (AID 1081); conditions: higher = more signal;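 also: binding of the protein to compounds printed on small-molecule microarray slides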
[8] = FRG1 expression reporter modulators in myotubes – cell-based, C2C12 myotubes, firefly/Renilla luciferase, luminescence, FRG1 inhibition for FSHD, primary screen (AID 1084); conditions: FRG1 promoter luciferase, higher = more signal, called active from +8 up or from −8 down
[9] = small molecules captured by biotinylated probe aFST – biochemical, small-molecule microarray, fluorescence 635/667, stem cell growth factor project, primary screen (AID 1086); conditions: higher = more signal;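 also: score merges 667 nm fluorescence with signal-to-noise of each printed compound spot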
[10] = binders of probe aHhip on microarray, primary screen, stem cell growth factor project, biochemical, small-molecule microarray, fluorescence 635/667 (AID 1087); conditions: higher = more signal;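 also: score merges spot fluorescence at 667nm with spot signal to noise ratio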
[11] = test system: PRMT1 (protein arginine N-methyltransferase 1); test: small molecules binding arginine methyltransferase PRMT1 – biochemical, small-molecule microarray, 635 nm fluorescence, primary screen (AID 1088); conditions: higher = more signal;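 also: binding of Prmt1 protein to compounds spotted on small-molecule microarray slides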
[12] = growth effects on S. cerevisiae YJM789 – YJM789 clinical isolate, OD600, 24 h, basal, primary screen (AID 1089); conditions: higher = more signal, called active from +8 up or from −8 down;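 also: growth of clinical yeast isolate S. cerevisiae YJM 789 seeded 1000 cells per well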
[13] = S. pombe growth modifiers, basal conditions – strain 972, OD600, 24 h, no modulator, primary screen (AID 1090);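 also: basal condition with compound alone and no growth modifier present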; conditions: S. pombe 972 growth, higher = more signal, called active from +8 up or from −8 down
[14] = budding yeast growth modifiers under rapamycin – strain BY4716, OD600, 96 h, primary screen (AID 1091); conditions: S. cerevisiae BY4716 + rapamycin, higher = more signal, called active from +8 up or from −8 down
[15] = target: Torsin-1A-interacting protein 2 (Homo sapiens) (UniProt Q8NFQ8); test: small molecules binding lysate-expressed LULL1 – cell lysate, human LULL1 lysate, 635/667 nm fluorescence, primary screen (AID 1092); conditions: small-molecule microarray, hLULL1 lysate binding, 635 nm fluorescence; higher = more signal;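 also: probe is lysate of COS7 cells overexpressing human LULL1; score merges per-feature 667 nm fluorescence with signal-to-noise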
[16] = optical density change of DRC41 E. coli – strain DRC41, OD650, 24 h, E. coli filamentation project, primary screen (AID 1093);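 also: MC1000 strain lacking acrAB efflux and sulA so SOS filamentation is blocked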; conditions: E. coli DRC41 growth, higher = more signal, called active from +8 up or from −8 down
[17] = fungal growth arrest, C. neoformans – Alamar Blue, cherry-picks, dose response (AID 686998); conditions: Cryptococcus neoformans growth, 24 h; series mostly up to 35 µM
[18] = C. neoformans lysis by adenylate kinase leakage – AK release luminescence, cherry-picks, dose response (AID 687000;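 active = fitted dose curve reaches 40% lysis signal rise at or below the highest valid concentration tested for that sample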;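 also: luminescent detection of adenylate kinase leaking from lysed yeast; 0% = median neutral control signal and 100% = double that signal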); conditions: 4 h, 100% = twice the neutral-control signal; series mostly up to 15 µM
[19] = viability loss in HepG2 hepatoma cells – cell-based, cherry-picks, set 2, cytotoxicity control, dose response (AID 687002;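 active = a dose-response fit showing signal loss, with half-maximal concentration no higher than twice the top tested dose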); conditions: ATP luminescence (CellTiter-Glo), 48 h; series mostly up to 26 µM

Pro-neuregulin-1, membrane-bound isoform (Homo sapiens), sequence (Q02297 whole entry, looked up, the tested form may be a part, canonical isoform): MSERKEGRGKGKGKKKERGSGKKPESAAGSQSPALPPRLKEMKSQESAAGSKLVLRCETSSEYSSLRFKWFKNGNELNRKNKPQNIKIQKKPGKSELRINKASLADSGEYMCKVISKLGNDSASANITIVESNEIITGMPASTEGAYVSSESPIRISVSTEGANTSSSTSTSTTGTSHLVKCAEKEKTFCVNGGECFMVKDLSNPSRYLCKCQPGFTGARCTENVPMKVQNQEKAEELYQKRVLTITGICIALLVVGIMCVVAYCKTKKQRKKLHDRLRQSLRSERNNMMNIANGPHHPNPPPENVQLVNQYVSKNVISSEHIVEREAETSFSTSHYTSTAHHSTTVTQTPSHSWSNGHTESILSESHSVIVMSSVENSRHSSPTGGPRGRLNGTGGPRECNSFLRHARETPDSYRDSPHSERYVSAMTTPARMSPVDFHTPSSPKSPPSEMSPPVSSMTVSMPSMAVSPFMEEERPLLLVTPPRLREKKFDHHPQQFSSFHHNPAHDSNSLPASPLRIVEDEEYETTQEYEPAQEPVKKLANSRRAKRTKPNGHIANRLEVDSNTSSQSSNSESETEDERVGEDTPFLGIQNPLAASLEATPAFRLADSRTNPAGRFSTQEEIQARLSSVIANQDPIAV
Neurogenic locus notch homolog protein 2 (Homo sapiens), sequence (Q04721 whole entry, looked up, canonical isoform): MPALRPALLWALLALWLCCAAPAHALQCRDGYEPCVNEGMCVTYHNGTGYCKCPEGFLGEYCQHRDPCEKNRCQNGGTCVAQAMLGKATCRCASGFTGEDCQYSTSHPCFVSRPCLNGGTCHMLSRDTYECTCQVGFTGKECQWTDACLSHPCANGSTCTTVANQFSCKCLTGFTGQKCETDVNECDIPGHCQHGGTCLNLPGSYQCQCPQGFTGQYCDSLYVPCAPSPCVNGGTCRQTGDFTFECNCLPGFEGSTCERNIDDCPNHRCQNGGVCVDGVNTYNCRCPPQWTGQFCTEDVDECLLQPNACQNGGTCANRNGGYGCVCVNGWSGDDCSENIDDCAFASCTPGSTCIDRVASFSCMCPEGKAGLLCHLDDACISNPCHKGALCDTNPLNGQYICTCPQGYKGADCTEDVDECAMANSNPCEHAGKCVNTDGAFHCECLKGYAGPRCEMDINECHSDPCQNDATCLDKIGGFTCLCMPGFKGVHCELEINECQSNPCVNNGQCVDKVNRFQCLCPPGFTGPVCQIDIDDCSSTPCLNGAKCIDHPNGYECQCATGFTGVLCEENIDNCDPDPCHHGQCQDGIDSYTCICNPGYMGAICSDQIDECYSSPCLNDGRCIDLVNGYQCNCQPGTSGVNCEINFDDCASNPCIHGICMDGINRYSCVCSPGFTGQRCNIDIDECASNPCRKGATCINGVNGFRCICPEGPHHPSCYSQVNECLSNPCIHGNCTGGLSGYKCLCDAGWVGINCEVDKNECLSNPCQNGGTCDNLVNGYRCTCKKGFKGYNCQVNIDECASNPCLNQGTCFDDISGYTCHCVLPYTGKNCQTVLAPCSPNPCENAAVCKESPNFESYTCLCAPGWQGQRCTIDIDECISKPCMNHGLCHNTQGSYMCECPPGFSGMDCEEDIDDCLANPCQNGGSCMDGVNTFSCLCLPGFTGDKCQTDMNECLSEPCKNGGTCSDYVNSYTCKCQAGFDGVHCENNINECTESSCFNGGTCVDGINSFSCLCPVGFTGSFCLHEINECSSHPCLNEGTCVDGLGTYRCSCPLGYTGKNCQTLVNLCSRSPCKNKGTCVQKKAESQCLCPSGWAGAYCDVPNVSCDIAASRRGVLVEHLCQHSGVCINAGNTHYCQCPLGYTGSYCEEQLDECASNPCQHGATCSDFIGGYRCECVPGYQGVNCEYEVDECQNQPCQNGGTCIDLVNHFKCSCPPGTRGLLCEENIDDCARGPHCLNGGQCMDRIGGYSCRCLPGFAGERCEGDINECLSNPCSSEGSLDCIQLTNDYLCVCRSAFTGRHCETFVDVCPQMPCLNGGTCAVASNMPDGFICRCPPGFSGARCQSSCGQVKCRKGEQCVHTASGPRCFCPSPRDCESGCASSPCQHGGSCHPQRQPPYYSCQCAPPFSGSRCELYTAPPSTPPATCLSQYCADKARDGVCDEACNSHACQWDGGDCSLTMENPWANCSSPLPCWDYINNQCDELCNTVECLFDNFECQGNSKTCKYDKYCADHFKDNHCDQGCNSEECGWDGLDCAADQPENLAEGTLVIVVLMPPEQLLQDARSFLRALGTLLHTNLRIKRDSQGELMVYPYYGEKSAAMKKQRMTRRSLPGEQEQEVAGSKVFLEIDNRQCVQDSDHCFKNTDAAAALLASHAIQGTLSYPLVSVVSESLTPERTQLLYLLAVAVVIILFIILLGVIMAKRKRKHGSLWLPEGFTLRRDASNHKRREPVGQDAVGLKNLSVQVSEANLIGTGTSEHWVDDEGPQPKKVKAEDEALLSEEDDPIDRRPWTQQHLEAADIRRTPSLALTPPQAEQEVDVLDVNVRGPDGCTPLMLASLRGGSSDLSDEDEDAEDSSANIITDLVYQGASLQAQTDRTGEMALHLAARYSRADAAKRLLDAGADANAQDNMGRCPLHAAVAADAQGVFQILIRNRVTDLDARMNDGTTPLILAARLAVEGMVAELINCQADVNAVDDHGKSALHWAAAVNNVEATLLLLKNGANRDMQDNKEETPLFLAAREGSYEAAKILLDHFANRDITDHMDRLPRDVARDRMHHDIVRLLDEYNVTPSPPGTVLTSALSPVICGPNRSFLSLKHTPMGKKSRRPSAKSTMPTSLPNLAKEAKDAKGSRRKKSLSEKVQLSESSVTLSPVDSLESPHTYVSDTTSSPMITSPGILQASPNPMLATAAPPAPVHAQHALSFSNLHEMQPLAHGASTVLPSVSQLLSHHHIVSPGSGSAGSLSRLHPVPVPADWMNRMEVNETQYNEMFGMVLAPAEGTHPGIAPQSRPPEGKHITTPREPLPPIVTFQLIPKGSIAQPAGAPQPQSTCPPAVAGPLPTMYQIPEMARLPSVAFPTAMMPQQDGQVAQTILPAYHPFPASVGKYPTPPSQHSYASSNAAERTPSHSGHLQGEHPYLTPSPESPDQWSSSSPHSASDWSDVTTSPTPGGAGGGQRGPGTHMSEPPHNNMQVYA
Torsin-1A-interacting protein 2 (Homo sapiens), sequence (Q8NFQ8 whole entry, looked up): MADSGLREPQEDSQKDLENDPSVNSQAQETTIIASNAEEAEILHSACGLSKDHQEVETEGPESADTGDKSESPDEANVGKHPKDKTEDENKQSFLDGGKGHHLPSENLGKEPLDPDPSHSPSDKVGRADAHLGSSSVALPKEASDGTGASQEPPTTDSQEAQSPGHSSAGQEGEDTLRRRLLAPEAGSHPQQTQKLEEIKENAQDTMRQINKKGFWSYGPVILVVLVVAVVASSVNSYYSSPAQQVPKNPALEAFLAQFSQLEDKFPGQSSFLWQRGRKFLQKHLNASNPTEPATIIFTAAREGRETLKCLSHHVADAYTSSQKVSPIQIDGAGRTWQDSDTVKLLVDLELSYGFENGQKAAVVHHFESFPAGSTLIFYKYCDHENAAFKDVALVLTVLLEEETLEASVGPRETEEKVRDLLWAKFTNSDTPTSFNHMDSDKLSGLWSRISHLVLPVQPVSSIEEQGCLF

## CCOC(=O)C[C@H]1[C@H](OC(=O)c2ccc(-c3ccccc3)cc2)[C@@H](NC(=O)C2CCCCC2)c2cc(OCCCO)ccc2N1C(=O)c1ccc2ccccc2n1
[1]
  composite z-score: 0.0371
[2]
  composite z-score: 0.3
[3]
  composite z-score: -0.0788
[4]
  composite z-score: 0.361
[5]
  composite z-score: 0.689
[6]
  composite z-score: 0.738
[7]
  composite z-score: 0.741
[8]
  z-score: -0.429 (inactive)
[9]
  composite z-score: 0.483
[10]
  composite z-score: -0.226
[11]
  composite z-score: 1.12
[12]
  z-score: -0.778 (inactive)
[13]
  z-score: -1.55 (inactive)
[14]
  z-score: -0.327 (inactive)
[15]
  composite z-score: 1.72
[16]
  z-score: 2.33 (inactive)

## CN(C[C@H]1N[C@@H](CO)[C@H]1c1ccc(-c2cccc(F)c2)cc1)S(C)(=O)=O
[17]
  outcome: inactive
[18]
  outcome: inactive

## CCCCC(=C=CC[C@H](O)c1cccc(OCCO)c1)CCO
[1]
  composite z-score: -0.0452
[2]
  composite z-score: -0.0768
[3]
  composite z-score: -0.0976
[4]
  composite z-score: -0.662
[5]
  composite z-score: -0.854
[6]
  composite z-score: 0.52
[7]
  composite z-score: 0.519
[8]
  z-score: 0.125 (inactive)
[9]
  composite z-score: -0.101
[10]
  composite z-score: 0.0623
[11]
  composite z-score: -0.19
[12]
  z-score: 0.166 (inactive)
[13]
  z-score: -0.486 (inactive)
[14]
  z-score: -1.16 (inactive)
[15]
  composite z-score: 1.33
[16]
  z-score: 1.11 (inactive)

## COc1ccc(C(=O)Nc2cccc(CN3C(=O)[C@@]4(O[C@@H](CCO)[C@H]([Si](C)(C)c5ccc(OC)cc5)[C@H]4C)c4ccccc43)c2)cc1
[1]
  composite z-score: 0.457
[2]
  composite z-score: -0.0176
[3]
  composite z-score: -0.0784
[4]
  composite z-score: 0.19
[5]
  composite z-score: 0.0782
[6]
  composite z-score: -0.0498
[7]
  composite z-score: 0.984
[8]
  z-score: -3.53 (inactive)
[9]
  composite z-score: 0.0018
[10]
  composite z-score: -0.216
[11]
  composite z-score: 0.95
[12]
  z-score: 0.324 (inactive)
[13]
  z-score: -9.44 (active)
[14]
  z-score: 0.2 (inactive)
[15]
  composite z-score: 1.35
[16]
  z-score: 1.68 (inactive)

## C[C@@H](NC(=O)C[C@@H]1CC[C@@H]2[C@H](COC[C@H](O)CN2Cc2cc(F)ccc2F)O1)c1ccccc1
[17]
  outcome: inactive
[18]
  outcome: inactive
[19]
  outcome: inactive

## CCOC(=O)C[C@H]1[C@H](OC(=O)c2ccc(-c3ccccc3)cc2)[C@@H](NC(=O)c2ccccc2)c2cc(OCCCO)ccc2N1C(=O)c1ccccc1
[1]
  composite z-score: -0.3
[2]
  composite z-score: 0.707
[3]
  composite z-score: 0.0216
[4]
  composite z-score: 0.281
[5]
  composite z-score: 0.741
[6]
  composite z-score: 0.622
[7]
  composite z-score: 0.773
[8]
  z-score: -0.867 (inactive)
[9]
  composite z-score: 0.515
[10]
  composite z-score: 0.201
[11]
  composite z-score: 1.35
[12]
  z-score: -1.08 (inactive)
[13]
  z-score: -1.94 (inactive)
[14]
  z-score: -0.596 (inactive)
[15]
  composite z-score: 1.69
[16]
  z-score: 2.17 (inactive)

## CC(C)NC(=O)Nc1ccc2c(c1)CC(=O)N([C@@H](C)CO)C[C@@H](C)[C@@H](CN(C)Cc1ccc(Oc3ccccc3)cc1)O2
[17]
  outcome: inactive
[18]
  outcome: inactive
[19]
  outcome: inactive

## C[C@@H]1CN([C@@H](C)CO)C(=O)c2c(c3ccccc3n2C)-c2ccccc2CO[C@@H]1CN(C)S(=O)(=O)c1ccc(Cl)cc1
[17]
  outcome: inactive
[18]
  outcome: inactive
[19]
  outcome: inactive

## COc1cccc(S(=O)(=O)N2C[C@@H](O)COC[C@H]3O[C@H](CC(=O)Nc4ccccc4)CC[C@@H]32)c1
[17]
  outcome: inactive
[18]
  outcome: inactive
[19]
  outcome: inactive

## C[C@H]1CN([C@@H](C)CO)S(=O)(=O)c2ccc(C#Cc3cccc(F)c3)cc2O[C@@H]1CN(C)C(=O)NC1CCCCC1
[17]
  outcome: inactive
[18]
  outcome: inactive
[19]
  outcome: inactive

## CCCC#Cc1ccc2c(c1)O[C@H](CN(C)CCC)[C@H](C)CN([C@@H](C)CO)S2(=O)=O
[17]
  outcome: inactive
[18]
  outcome: inactive
[19]
  outcome: inactive

## COc1cccc(-c2cn(CC[C@@H]3CC[C@@H](NC(C)=O)[C@H](CO)O3)nn2)c1
[17]
  outcome: inactive
[18]
  outcome: inactive
[19]
  outcome: inactive

## CN1C(=O)c2cc(NC(=O)NC3CCCC3)ccc2OC[C@H]2O[C@@H](CC(=O)NC3CCC3)CC[C@@H]21
[17]
  outcome: inactive
[18]
  outcome: inactive
[19]
  outcome: inactive

## CCNC(=O)Nc1ccc2c(c1)C(=O)N(C)[C@H]1CC[C@H](CC(=O)Nc3ccccc3F)O[C@@H]1CO2
[17]
  outcome: inactive
[18]
  outcome: inactive
[19]
  outcome: inactive

## C[C@H](CO)N1C[C@H](C)[C@@H](CN(C)Cc2ccncc2)Oc2ccc(NC(=O)CCC(F)(F)F)cc2C1=O
[17]
  outcome: inactive
[18]
  outcome: inactive
[19]
  outcome: inactive

## CCCN1CCCC[C@H]1C(=O)Nc1c(C)cccc1C
[17]
  outcome: inactive
[18]
  outcome: inactive
[19]
  outcome: inactive

## C[C@@H]1CN([C@H](C)CO)C(=O)c2cccc(NC(=O)Nc3ccccc3)c2O[C@@H]1CN(C)Cc1ccc(Cl)c(Cl)c1
[17]
  outcome: inactive
[18]
  outcome: inactive
[19]
  outcome: inactive

## Cc1cccc(-c2ccc([C@@H]3[C@H]4CN(C(=O)c5ccc6c(c5)OCO6)CCCCN4[C@H]3CO)cc2)c1
[17]
  outcome: inactive
[18]
  outcome: inactive
[19]
  outcome: inactive

## CNC(=O)CN(c1ccc(C)cc1)S(=O)(=O)c1ccccc1
[17]
  outcome: inactive
[18]
  outcome: inactive
[19]
  outcome: inactive

## O=S(=O)(c1ccc(F)cc1)N1C[C@@H]2[C@H](c3ccccc31)[C@@H](CO)N2Cc1ccccc1Cl
[17]
  outcome: inactive
[18]
  outcome: inactive
[19]
  outcome: inactive

## Cc1cccc(C)c1NC(=O)C(CCc1ccccc1)N1CCC(c2ccccc2)CC1 (stereo not drawn)
[17]
  outcome: inactive
[18]
  outcome: inactive
[19]
  outcome: inactive

## CO[C@H]1CN(C)C(=O)c2cc(NS(=O)(=O)CC(F)(F)F)ccc2OC[C@@H](C)N(Cc2cccnc2)C[C@@H]1C
[17]
  outcome: inactive
[18]
  outcome: inactive
[19]
  outcome: inactive

## CC=Cc1ccc2n(c1=O)C[C@H]1[C@H](CO)[C@@H](C(=O)N3CCc4ccccc4C3)N(C(=O)C3CC3)[C@@H]21 (mixture of isomers)
[17]
  outcome: inactive
[18]
  outcome: inactive
[19]
  outcome: inactive

## COc1ccc(N(CC(=O)NCCSCc2ccc(C)cc2)S(=O)(=O)c2ccccc2)cc1
[17]
  outcome: inactive
[18]
  outcome: inactive
[19]
  outcome: inactive

## C[C@@H]1CN([C@@H](C)CO)C(=O)c2cc(NC(=O)Nc3cccc4ccccc34)ccc2O[C@@H]1CN(C)C(=O)Nc1ccccc1
[17]
  outcome: inactive
[18]
  outcome: inactive
[19]
  outcome: inactive

## C[C@@H](NC(=O)C[C@@H]1CC[C@H]2[C@@H](COC[C@@H](O)CN2Cc2cc(F)ccc2F)O1)c1ccccc1
[17]
  outcome: inactive
[18]
  outcome: inactive
[19]
  outcome: inactive

## C[C@H]1CN([C@@H](C)CO)S(=O)(=O)c2ccc(C#Cc3ccccn3)cc2O[C@@H]1CN(C)Cc1ccccc1
[17]
  outcome: inactive
[18]
  outcome: inactive
[19]
  outcome: inactive

## COc1ccccc1C(=O)Nc1ccc2c(c1)OC[C@H](C)N(C(C)=O)C[C@H](C)[C@H](OC)CN(C)C2=O
[17]
  outcome: inactive
[18]
  outcome: inactive
[19]
  outcome: inactive

## N#Cc1ccc(-c2ccc3c(c2)[C@H]2[C@H](CCN2C(=O)Cc2ccccc2)[C@@H](CO)N3)cc1
[17]
  outcome: inactive
[18]
  outcome: inactive
[19]
  outcome: inactive

## COc1ccccc1C(=O)Nc1ccc2c(c1)C(=O)N(C)C[C@H](OC)[C@@H](C)CN(CC1CC1)[C@@H](C)CO2
[17]
  outcome: inactive
[18]
  outcome: inactive
[19]
  outcome: inactive

## CS(=O)(=O)c1ccc(-c2cnc3c(NC=O)cc(-c4ccsc4)cn23)cc1
[17]
  outcome: inactive
[18]
  outcome: inactive
[19]
  outcome: inactive

## C[C@@H]1CN([C@H](C)CO)C(=O)c2c(c3ccccc3n2C)-c2ccccc2CO[C@H]1CN(C)S(=O)(=O)c1ccc(Cl)cc1
[17]
  outcome: inactive
[18]
  outcome: inactive
[19]
  outcome: inactive

## COc1cccc(S(=O)(=O)Nc2ccc3c(c2)OC[C@H](C)NC[C@@H](C)[C@H](OC)CN(C)C3=O)c1
[17]
  outcome: inactive
[18]
  outcome: inactive
[19]
  outcome: inactive

## C[C@H](CO)N1C[C@H](C)[C@H](CN(C)Cc2ccccc2)Oc2cc(C#Cc3ccccn3)ccc2S1(=O)=O
[17]
  outcome: inactive
[18]
  outcome: inactive
[19]
  outcome: inactive
